How the values were obtained:
Test in all cases: growth inhibition (% activity, log2 RLU normalised to DMSO / staurosporine); higher = more growth inhibition
Details in all cases: 33 µM
[1] = test system: DIPGX29 (H3.3 K27M diffuse intrinsic pontine glioma line)
Outline: (§1)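 Approved drugs, at a single final concentration of about 33 μM, were applied in triplicate to pHGG cell lines and H9-derived neural stem cells for 7 days at 37 °C, 5% CO2. The growth-inhibition value is the replicate median of log2-transformed CellTiter-Glo luminescence normalised per plate to % activity between solvent and positive control wells.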

[2] = test system: DIPGX37 (H3.3 K27M diffuse intrinsic pontine glioma line)
Outline: as §1

[3] = test system: DIPGX7 (H3.3 K27M diffuse intrinsic pontine glioma line)
Outline: as §1

[4] = test system: DIPGX9 (diffuse intrinsic pontine glioma line)
Outline: as §1

[5] = test system: HGGX39 (paediatric high-grade glioma line)
Outline: as §1

[6] = test system: HGGX6 (H3.3 G34R paediatric high-grade glioma line)
Outline: as §1

[7] = test system: HNSC
Outline: as §1

[8] = test system: SUDIPGIV (diffuse intrinsic pontine glioma line)
Outline: as §1

[9] = test system: SUDIPGVI (diffuse intrinsic pontine glioma line)
Outline: as §1

[10] = test system: SUDIPGXIII (diffuse intrinsic pontine glioma line)
Outline: as §1

SMILES | growth inhibition [1] [%] | growth inhibition [2] [%] | growth inhibition [3] [%] | growth inhibition [4] [%] | growth inhibition [5] [%] | growth inhibition [6] [%] | growth inhibition [7] [%] | growth inhibition [8] [%] | growth inhibition [9] [%] | growth inhibition [10] [%]
CC(COc1ccccc1)N(CCCl)Cc1ccccc1 (stereo not given) | -2.73 | -0.547 | 0.876 | -1.7 | -4.31 | -3.53 | 41.4 | -2.44 | -7.02 | 1.89
Cc1onc(-c2c(Cl)cccc2Cl)c1C(=O)N[C@@H]1C(=O)N2[C@@H]1SC(C)(C)[C@@H]2C(=O)O | 1.78 | 1.6 | 0.879 | 0.739 | 2.25 | 1.63 | -0.363 | 1.41 | 2.27 | -0.796
O=c1ccn([C@@H]2O[C@H](CO)[C@@H](O)[C@H]2O)c(=O)[nH]1 | -0.716 | -1.37 | 1.57 | -0.704 | 0.73 | -4.51 | 17.6 | -1.57 | -0.357 | -2.42
CN1CC(=O)N2[C@H](c3ccc4c(c3)OCO4)c3[nH]c4ccccc4c3C[C@@H]2C1=O | -0.154 | 2.3 | 0.64 | 0.257 | 2.46 | 0.71 | -0.244 | 0.899 | -1.44 | 2.73
CN/C(=N\CCSCc1nc[nH]c1C)NC#N | 0.842 | 1.91 | 1.01 | 0.766 | 1.68 | 1.98 | 0.707 | -0.184 | 2.38 | 0.0177
CC1CCc2c(N3CCC(O)CC3)c(F)cc3c(=O)c(C(=O)O)cn1c23 (stereo not given) | 1.83 | 2.99 | 1.32 | 2.53 | 3.35 | 2.89 | 4.09 | 0.692 | 3.03 | -1.17
COc1c2occc2cc2ccc(=O)oc12 | -0.546 | -5.42 | -1.53 | -1.09 | -2.13 | -2.24 | 0.777 | -2.41 | -9.54 | -0.581
Cc1cc(C)nc(NS(=O)(=O)c2ccc(N)cc2)n1 | -2.92 | 0.0741 | -1.22 | -1.22 | -1.68 | -2.24 | 4.45 | -1.47 | -1.67 | 0.778
CN(C)c1cc(NC(=O)CNC(C)(C)C)c(O)c2c1CC1CC3C(N(C)C)C(=O)C(C(N)=O)=C(O)C3(O)C(=O)C1=C2O (stereo not given) | -2.13 | -0.102 | -0.656 | -1.41 | -1.33 | -2.33 | -2.93 | -2.9 | -1.89 | 0.694
c1ccc2c(CC3=NCCN3)cccc2c1 | 0.509 | 1.82 | 1.78 | 1.2 | 4.23 | -1.48 | 10 | 1.67 | 3.03 | 1.34
CNC[C@H](O)c1cccc(O)c1 | 0.744 | -0.539 | 2.1 | 0.894 | 4.28 | 0.958 | 3.62 | 0.826 | 0.615 | 0.446
CCC(C)C1OC2(CCC1C)CC1CC(CC=C(C)C(OC3CC(OC)C(OC4CC(OC)C(O)C(C)O4)C(C)O3)C(C)C=CC=C3COC4C(O)C(C)=CC(C(=O)O1)C34O)O2 (stereo not given) | 3.13 | 0.396 | 1.82 | 2.33 | 3.17 | 15.6 | 27.4 | 0.217 | 3.51 | 47.6
N=C(N)NCCN1CCCCCCC1 | 1.99 | -0.0479 | 2.35 | 1.9 | 2.8 | 1.1 | 5.04 | 0.15 | 5 | -0.376
COC1C(O)CC(=O)OC(C)CC=CC=CC(OC2CCC(N(C)C)C(C)O2)C(C)CC(CC=O)C1OC1OC(C)C(OC2CC(C)(O)C(O)C(C)O2)C(N(C)C)C1O (stereo not given) | 0.981 | 1.73 | -0.322 | 0.622 | 1.26 | 1.89 | -0.2 | -0.377 | 1.86 | 0.183
O=C(O)c1cc(-c2ccccc2)nc2ccccc12 | 0.382 | 2.97 | 0.465 | 2.04 | 1.46 | 1.01 | -0.619 | -1.08 | 2.54 | 0.975
CN(C)CCCN1c2ccccc2Sc2ccc(Cl)cc21 | -1.92 | -1.4 | 0.129 | -1.08 | 0.279 | -2.17 | 24.1 | -0.706 | -5.1 | 2.77
NC[C@H](O)c1ccc(O)c(O)c1 | 1.26 | 2.54 | 0.579 | 1.67 | 3.45 | 1.96 | -0.629 | 1.37 | 3.2 | 1.73
CC(=O)N[C@H]1[C@H]([C@H](O)[C@H](O)CO)OC(C(=O)O)=C[C@@H]1NC(=N)N | 1.23 | 2.89 | 2.14 | 1.62 | 1.17 | -2.7 | 7.75 | 1.46 | 2.82 | 2.15
CNC(=O)c1cc(Oc2ccc(NC(=O)Nc3ccc(Cl)c(C(F)(F)F)c3)c(F)c2)ccn1 | 4.67 | 2.29 | 3.66 | 2.56 | 5.15 | 5.99 | 39.1 | 1.19 | 4.32 | 59.3
OC(CCN1CCCCC1)(c1ccccc1)c1ccccc1 | -0.46 | 1.3 | -0.768 | -0.762 | -0.68 | 0.348 | -1.66 | -1.24 | 0.131 | 1.07
CCN1CC(CCN2CCOCC2)C(c2ccccc2)(c2ccccc2)C1=O (stereo not given) | 3.26 | 4.12 | 3.42 | 1.56 | 3.54 | 3.39 | 6.96 | 3.42 | 2.27 | -0.683

SMILES | growth inhibition [1] [%] | growth inhibition [2] [%] | growth inhibition [3] [%] | growth inhibition [4] [%] | growth inhibition [5] [%] | growth inhibition [6] [%] | growth inhibition [7] [%] | growth inhibition [8] [%] | growth inhibition [9] [%] | growth inhibition [10] [%]
C1N2CN3CN1CN(C2)C3 | 1.11 | 3.51 | 1.18 | 2.53 | 3.89 | 2.47 | 0.987 | 1.56 | 1.89 | -0.234
C[C@H](Cc1cc2c(c(C(N)=O)c1)N(CCCO)CC2)NCCOc1ccccc1OCC(F)(F)F | 1.54 | 2.46 | 0.991 | -0.478 | 0.741 | -0.678 | 3.54 | 1.64 | 1.49 | -1.83
Clc1ccc(C(Cn2ccnc2)OCc2c(Cl)cccc2Cl)c(Cl)c1 (stereo not given) | 2.72 | 3.03 | 3.97 | 3.76 | 8.33 | 5.87 | 4.09 | 11.2 | 2.55 | 10.5
Cc1cc(-n2c(=O)[nH]c(=O)n(C)c2=O)ccc1Oc1ccc(SC(F)(F)F)cc1 | 1.92 | 4.99 | 3.64 | 1.95 | 4.82 | 2.18 | 5.28 | 2.64 | 4.98 | -0.649
COC(=O)/C=C/C(=O)OC | -1.63 | 0.743 | -0.432 | -0.334 | 0.42 | -3.26 | 6.49 | -2.1 | -1 | 1.57
Cc1ccccc1N1C(=O)c2cc(S(N)(=O)=O)c(Cl)cc2NC1C (stereo not given) | -2.6 | 0.236 | -3.01 | -0.0701 | -1.7 | -0.825 | -3.02 | -1.65 | -1.57 | -0.324
COc1cc(C(C)=O)ccc1OCCCN1CCC(c2noc3cc(F)ccc23)CC1 | 1.79 | 0.322 | 12.7 | 0.361 | 4.35 | 0.871 | 0.367 | 2.3 | -12.2 | 4.02
Nc1ccc(O)c(C(=O)O)c1 | 0.36 | 1.83 | 0.431 | 2.63 | 1.1 | 1.6 | 2.49 | 0.538 | 1.92 | -1.01
CCN[C@H]1CN(CCCOC)S(=O)(=O)c2sc(S(N)(=O)=O)cc21 | 0.611 | 0.875 | 1.84 | 0.558 | 2.35 | 2.83 | -0.529 | -0.244 | 2.59 | -0.696
CC(=O)NS(=O)(=O)c1ccc(NC(=O)c2ccccc2C(=O)O)cc1 | -1.87 | -0.137 | -3.14 | -1.16 | -2.19 | -0.75 | -2.78 | -2.4 | -1.59 | -0.151
CCCOc1ccc(C(=O)OCCN(CC)CC)cc1N | -3.81 | -2.51 | 0.125 | -2.19 | 6.15 | 3.2 | 4.12 | -0.212 | -1.94 | 0.093
N=C(N)c1ccc(OCCCCCOc2ccc(C(=N)N)cc2)cc1 | 12.3 | -2.71 | 16.9 | 13.9 | 42.9 | 20.2 | 43.6 | 45 | 44.2 | 16.5
O=C(CCNNC(=O)c1ccncc1)NCc1ccccc1 | -2.81 | 1.16 | -0.869 | -2.76 | -1.32 | -1.96 | 2.79 | -2.06 | -1.86 | 0.338
CCCCOc1ccc(CC(=O)NO)cc1 | 4.76 | 1.97 | 54.5 | 3.15 | 12.5 | 12.9 | 17.1 | 3.36 | -3.3 | -0.824
CN1CCC(=C2c3ccccc3CCc3sccc32)CC1 | 2.69 | 1.01 | 1.97 | 2.15 | 7.57 | -1.66 | 1.57 | 3.73 | -0.736 | 1.69
NS(=O)(=O)c1cc2c(cc1Cl)N=CNS2(=O)=O | -2.49 | -1.85 | 0.251 | -2.53 | -3.41 | -3.61 | -4.62 | -3.95 | -5.67 | 0.373
CC(=O)O[C@H]1C[C@@H]2CC[C@@H]3[C@H](CC[C@@]4(C)[C@H]3C[C@H]([N+]3(C)CCCCC3)[C@@H]4OC(C)=O)[C@@]2(C)C[C@@H]1N1CCCCC1 | 0.923 | -0.759 | 1.01 | 1.13 | 1.15 | -0.813 | 1.96 | -0.377 | 1.82 | -0.269
O=C(O)C[C@H](O)C[C@H](O)/C=C/c1c(C2CC2)nc2ccccc2c1-c1ccc(F)cc1 | 16.1 | -2.02 | 38.6 | 7.33 | 48.3 | 30.8 | 56.2 | 39.9 | 33.5 | 32.8
O=C(O)[C@H](CC(=O)N1C[C@H]2CCCC[C@H]2C1)Cc1ccccc1 | 0.852 | -5.28 | 0.289 | 1.86 | 1.09 | 0.619 | 1.48 | 1.74 | 1.16 | -1.34
C=C1c2c(Cl)ccc(O)c2C(=O)C2=C(O)[C@]3(O)C(=O)C(C(N)=O)=C(O)[C@@H](N(C)C)[C@@H]3[C@@H](O)[C@H]12.O=C(O)c1cc(S(=O)(=O)O)ccc1O | 3.13 | 1.57 | 2.88 | 2.29 | 8.03 | 6.26 | 8.17 | 7.96 | 4.89 | 3.19

Reference: the supplement of paper PMC8253809
